Outcome and AC50 data for 40 compounds are collected here from PubChem BioAssay (EPA / NIEHS).

As a reminder, the AC50 is the concentration at which the activity in the assay is half-maximal.

Active and inactive are the calls of the source. Rule for the calls: active = hit-call score of the fitted dose curve at least 0.9, where 1 is the maximum; inactive = score below 0.9.

The nature of this test: ATG_M_32_CIS: Attagene CIS-FACTORIAL HepG2 Assay for M32 Transcription Factor (Internal Marker) (AID 2282949).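 Note: background control marker of the multiplexed CIS panel rather than a real target.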 Conditions: HepG2 Attagene cis-factorial M32 reporter, mRNA; actives raise or lower the signal. On the procedure: ATG_CIS is a cell-based, multiplexed-readout assay that uses HepG2, a human liver cell line, with measurements taken at 24 hours after chemical dosing in a 24-well plate.ATG_M_32_CIS is one of 52 assay component(s) measured or calculated from the ATG_CIS assay. It is designed to make measurements of mRNA induction, a form of inducible reporter, as detected with fluorescence intensity signals by Reverse transcription polymerase chain reaction (RT-PCR) and Capillary electrophoresis technology.Data from the assay component ATG_M_32_CIS was analyzed into 1 assay endpoint. This assay endpoint, ATG_M_32_CIS, was analyzed with bidirectional fitting relative to DMSO as the negative control and baseline of activity. Using a type of inducible reporter, measures of mRNA for gain or loss-of-signal activity can be used to understand the background control at the transcription factor-level as they relate to the gene . Furthermore, this assay endpoint can be referred to as a secondary readout, because this assay has produced multiple assay endpoints where this one serves a background control function. To generalize the intended target to other relatable targets, this assay endpoint is annotated to the background measurement intended target family, where the subfamily is internal marker.
Human liver HepG2 cells are transiently transfected with multiple reporter transcription units (MRTUs) in 6-well plates using FuGene 6 reagent (Roche; 3 ml FuGene/1 mg DNA). The MRTU constructs are regulated by a cis-regulating element (promoter). […] A major difference between the CIS and TRANS system is that in CIS activities of endogenous TFs are measured, whereas the TRANS assay evaluates changes in activities of exogenous, chimeric NR-Gal4 proteins. […] At the end of 24 hour incubation, total RNA was isolated using TriZol reagent (Invitrogen). The isolated RNA is then reverse-transcribed using oligo(dT) primer and Mo-MLV reverse transcriptase (Invitrogen) with DNAse I (Ambion) treatment for 30 min. The one-tenth of the produced cDNA was amplified by PCR using Taq DNA polymerase (Invitrogen) and two reporter sequence-specific primers. The PCR products were fluorescently labeled by primer extension with 6-arboxyfluorescein (6-FAM) 5'-labeled reporter sequence-specific primer (2 min at 95 C, 20 s at 68 C and 10 min at 72 C) and these products were digested with 5U of HpaI (New England Biolabs) for 2h at 37 C. The fragments were purified using Qiaquick PCR columns (Qiagen), analyzed on an ABI 3130xL genetic analyzer (Applied Biosystems) with peak positions identified by using a set of X-rhodamine (ROX)-labeled MapMarker1000 molecular weight standards (BioVentures). The raw capillary electrophoresis data was processed using Attagraph software (Attagene).
Turning to `O=C(O)CCCCC1CCSS1` (stereo not given), the result was inactive.
Still for that read-out and setting: as for `CO[Si](C)(OC)c1ccccc1`, the entry is “inactive”.
Same read-out and setting: with `C[C@]12CC[C@H]3[C@@H](CCC4=CC(=O)CC[C@@]43C)[C@@H]1CC[C@@H]2C(=O)CO` the entry was “inactive”; with `COc1ccc(O)cc1`, “inactive”.
On to `COc1cc2ncnc(Nc3cccc(Cl)c3)c2cc1OC`, for which the result was inactive.
`O=C(O)c1cn(-c2ccc(F)cc2)c2cc(N3CCNCC3)c(F)cc2c1=O`: the compound was called inactive.
In the case of `C[C@H]1C[C@@H]2[C@H]([C@@H](O)C[C@@]3(C)[C@H]2CC[C@]3(O)C(=O)CO)[C@@]2(C)C=CC(=O)C=C12`, the AC50 was 131 µM (active).
As to `Cc1ccc(C(=O)O)o1`, the call was inactive.
Still for that read-out and setting: with `CCCC(=O)OCCC(C)CCC=C(C)C` (stereo not given) the entry was “inactive”.
Still for that read-out and setting: as for `N#Cc1ccccc1`, the entry is “inactive”.
Consider `O=C1c2ccccc2C(=O)N1SC1CCCCC1`, for which the concentration at half-maximal activity (AC50) is 189 µM (active).
On to `O=C(O)CCCCCCCCCCC(=O)O`, for which the call was inactive.
Same read-out and setting: as for `C=O`, the entry is “inactive”; as for `CCCCCCOC(=O)CC`, “inactive”.
Take `CC(c1cc2ccccc2s1)N(O)C(N)=O` (stereo not given): the outcome was inactive.
Still for that read-out and setting: with `COc1ccc(Nc2ccccc2)c(C)c1` the entry was “inactive”; with `Cc1ccc(C=O)cc1`, “inactive”; with `CC1(C)OC[C@@H]2O[C@@]3(C(=O)O)OC(C)(C)O[C@H]3[C@@H]2O1`, “inactive”.
On the same count and under the same terms, with `C=C[Si](OCC)(OCC)OCC` the entry was “inactive”; with `CC(C)c1cccc(O)c1`, “inactive”.
On the same count and under the same terms, as for `O=C(O)c1cccc([N+](=O)[O-])c1`, the entry is “inactive”; as for `CCCCCCCCCCN`, “inactive”.
On to `OCCN1CCNCC1`, for which the result was inactive.
Still for that read-out and setting: with `CC(C)(CO)[N+](=O)[O-]` the entry was “inactive”; with `CCCC/C=C\CCCCCCCCCC=O`, “inactive”; with `CC(C)(COC(=O)c1ccccc1)COC(=O)c1ccccc1`, “inactive”.
In the case of `C=CC(=O)OCCn1c(=O)n(CCOC(=O)C=C)c(=O)n(CCOC(=O)C=C)c1=O`, the compound was called inactive.
Still for that read-out and setting: with `COc1cc(C)cc(O)c1` the entry was “inactive”; with `CCCCCC(CO)CCC` (stereo not given), “inactive”; with `CCCCCCCCCCCCOCCO`, “inactive”.
On the same count and under the same terms, as for `O=C1CCc2ccccc2O1`, the entry is “inactive”; as for `OCC(CO)(CO)COCC(CO)(CO)CO`, “inactive”; as for `Cc1ccc2n[nH]nc2c1`, “inactive”.
Still for that read-out and setting: as for `O=C(O)Cc1cccc2ccccc12`, the entry is “inactive”.
On to `C#C[C@]1(O)CC[C@H]2[C@@H]3CCC4=Cc5oncc5C[C@]4(C)[C@H]3CC[C@@]21C`, for which the outcome was inactive.
Same read-out and setting: with `COCCOCCOCCOCCOCCO` the entry was “inactive”; with `CC(=O)O[C@H](CC(=O)[O-])C[N+](C)(C)C`, “inactive”.
The same measure, in the same setting: as for `CCC(C)CCCC(C)(C)O` (stereo not given), the entry is “inactive”; as for `CCCCCCCCC`, “inactive”.
On to `O=C=NC1CCC(CC2CCC(N=C=O)CC2)CC1` (stereo not given), for which the half-maximal activity concentration (AC50) is 164 µM (active).
